Legend:
Assay in all cases: log2 ratio of Biotin-Ahx-Ub-VS probe labelling (fragment/DMSO); higher = less target engagement (more negative = stronger competition), active = hit call of the paper (q ≤ 0.05, log2 ratio ≤ -1)
Conditions in all cases: compound concentration: 200 uM; treatment time: 3 h
USP9X = USP9X (UniProt Q93008)
Summary of the method: (§1)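 HEK293T lysate (495 µg per sample, in Tris/CHAPS/IGEPAL buffer with protease inhibitors) was exposed in triplicate for 3 h to fragment at 200 µM or to vehicle, then to Biotin-Ahx-Ub-VS at 0.5 µM final for 1 h. Labelled DUBs were enriched on NeutrAvidin, digested with LysC and trypsin, and analysed by diaPASEF LC-MS/MS. Spectronaut label-free quantities were normalised to the global median, and values are average log2 ratios of fragment over vehicle from an unpaired t-test. Only proteins with ≥2 unique peptides were used.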

UniProt O00487 = biological target: UniProt O00487
Summary of the method: as §1

UniProt O00507 = biological target: UniProt O00507
Summary of the method: as §1

UniProt P51784 = biological target: UniProt P51784
Summary of the method: as §1

UniProt Q5T2D3 = biological target: T1, UniProt Q5T2D3
T1 sequence (whole entry): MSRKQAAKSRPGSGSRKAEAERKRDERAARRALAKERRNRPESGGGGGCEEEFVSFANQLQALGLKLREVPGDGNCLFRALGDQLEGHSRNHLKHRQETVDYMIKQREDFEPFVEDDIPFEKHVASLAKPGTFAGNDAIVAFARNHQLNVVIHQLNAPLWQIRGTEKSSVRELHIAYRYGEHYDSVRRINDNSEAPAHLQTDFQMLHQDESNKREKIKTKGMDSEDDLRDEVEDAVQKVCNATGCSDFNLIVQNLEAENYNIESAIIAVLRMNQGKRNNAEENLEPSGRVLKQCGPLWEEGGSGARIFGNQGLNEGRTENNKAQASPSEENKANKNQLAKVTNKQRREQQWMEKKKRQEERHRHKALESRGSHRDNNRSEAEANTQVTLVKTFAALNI
Summary of the method: as §1

UniProt Q8TE49 = biological target: T2, UniProt Q8TE49
T2 sequence (whole entry): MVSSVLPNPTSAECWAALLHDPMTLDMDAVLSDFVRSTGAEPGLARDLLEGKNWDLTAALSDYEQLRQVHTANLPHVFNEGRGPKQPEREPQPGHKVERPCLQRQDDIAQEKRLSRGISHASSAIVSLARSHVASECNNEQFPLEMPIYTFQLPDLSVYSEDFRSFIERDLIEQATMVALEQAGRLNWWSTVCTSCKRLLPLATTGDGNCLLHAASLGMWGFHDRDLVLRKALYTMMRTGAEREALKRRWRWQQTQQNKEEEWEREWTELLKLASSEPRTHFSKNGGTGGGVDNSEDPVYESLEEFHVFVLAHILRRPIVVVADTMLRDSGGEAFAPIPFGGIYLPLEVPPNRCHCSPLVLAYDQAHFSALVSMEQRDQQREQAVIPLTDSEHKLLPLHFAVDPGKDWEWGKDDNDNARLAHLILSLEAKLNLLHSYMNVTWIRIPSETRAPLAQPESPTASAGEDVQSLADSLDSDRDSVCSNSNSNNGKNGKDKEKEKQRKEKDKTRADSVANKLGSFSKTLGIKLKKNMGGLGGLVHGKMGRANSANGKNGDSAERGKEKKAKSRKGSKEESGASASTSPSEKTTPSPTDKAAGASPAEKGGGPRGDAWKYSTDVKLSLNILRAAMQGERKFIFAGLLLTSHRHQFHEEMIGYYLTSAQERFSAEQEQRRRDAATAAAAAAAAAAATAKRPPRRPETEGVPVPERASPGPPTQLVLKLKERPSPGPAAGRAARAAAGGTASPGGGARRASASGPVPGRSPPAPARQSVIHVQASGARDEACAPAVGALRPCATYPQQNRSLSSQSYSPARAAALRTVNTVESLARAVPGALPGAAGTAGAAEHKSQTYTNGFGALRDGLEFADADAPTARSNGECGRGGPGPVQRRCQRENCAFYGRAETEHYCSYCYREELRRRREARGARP
Summary of the method: as §1

UniProt Q9P2H5 = biological target: T3, UniProt Q9P2H5
T3 sequence (whole entry): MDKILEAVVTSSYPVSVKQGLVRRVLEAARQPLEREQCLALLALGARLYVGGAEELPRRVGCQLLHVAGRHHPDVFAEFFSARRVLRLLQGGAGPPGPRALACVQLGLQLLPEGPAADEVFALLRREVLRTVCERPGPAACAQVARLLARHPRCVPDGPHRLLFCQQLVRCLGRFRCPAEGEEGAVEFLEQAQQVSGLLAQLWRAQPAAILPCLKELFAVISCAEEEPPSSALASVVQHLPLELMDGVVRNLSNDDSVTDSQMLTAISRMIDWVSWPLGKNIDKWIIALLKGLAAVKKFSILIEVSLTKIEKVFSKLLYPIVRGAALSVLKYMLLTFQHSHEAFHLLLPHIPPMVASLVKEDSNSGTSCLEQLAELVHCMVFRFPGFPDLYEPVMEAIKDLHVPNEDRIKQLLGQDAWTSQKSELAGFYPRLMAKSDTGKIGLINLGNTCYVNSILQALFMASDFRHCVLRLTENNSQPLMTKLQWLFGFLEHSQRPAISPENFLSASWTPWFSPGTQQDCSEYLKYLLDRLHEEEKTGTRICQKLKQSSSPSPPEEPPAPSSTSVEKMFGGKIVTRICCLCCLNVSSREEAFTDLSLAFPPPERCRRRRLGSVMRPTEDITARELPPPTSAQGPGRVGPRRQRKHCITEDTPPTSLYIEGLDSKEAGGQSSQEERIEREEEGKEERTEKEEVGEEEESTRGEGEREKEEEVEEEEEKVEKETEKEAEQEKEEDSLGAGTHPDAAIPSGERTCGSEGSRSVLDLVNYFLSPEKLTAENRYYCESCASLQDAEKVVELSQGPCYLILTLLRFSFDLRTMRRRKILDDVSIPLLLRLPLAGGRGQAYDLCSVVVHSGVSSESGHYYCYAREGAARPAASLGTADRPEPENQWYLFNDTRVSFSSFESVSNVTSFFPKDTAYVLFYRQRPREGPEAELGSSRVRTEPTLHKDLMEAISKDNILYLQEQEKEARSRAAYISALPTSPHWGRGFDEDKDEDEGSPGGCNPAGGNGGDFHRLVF
Summary of the method: as §1

UniProt Q9UGI0 = biological target: T4, UniProt Q9UGI0
T4 sequence (whole entry): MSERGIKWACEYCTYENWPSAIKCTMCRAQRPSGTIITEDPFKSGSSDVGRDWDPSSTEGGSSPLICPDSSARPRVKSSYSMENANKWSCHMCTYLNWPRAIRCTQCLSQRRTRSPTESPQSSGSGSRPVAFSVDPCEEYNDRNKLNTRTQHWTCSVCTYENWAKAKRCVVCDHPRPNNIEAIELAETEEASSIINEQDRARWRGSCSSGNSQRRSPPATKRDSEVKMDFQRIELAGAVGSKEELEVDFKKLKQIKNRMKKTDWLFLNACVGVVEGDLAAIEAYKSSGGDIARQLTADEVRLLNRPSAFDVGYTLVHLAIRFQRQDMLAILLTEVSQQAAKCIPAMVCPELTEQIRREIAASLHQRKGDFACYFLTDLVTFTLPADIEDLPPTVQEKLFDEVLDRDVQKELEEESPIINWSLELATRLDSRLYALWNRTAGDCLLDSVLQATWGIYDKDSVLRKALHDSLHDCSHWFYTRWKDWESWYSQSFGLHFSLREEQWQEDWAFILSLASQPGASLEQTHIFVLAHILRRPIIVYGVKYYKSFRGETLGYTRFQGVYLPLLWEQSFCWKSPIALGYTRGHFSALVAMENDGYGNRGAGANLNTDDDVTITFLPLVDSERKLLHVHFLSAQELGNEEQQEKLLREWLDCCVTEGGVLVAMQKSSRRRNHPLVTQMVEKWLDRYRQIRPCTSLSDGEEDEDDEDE
Summary of the method: as §1

YOD1 = biological target: T5, YOD1 (UniProt Q5VVQ6)
T5 sequence (whole entry): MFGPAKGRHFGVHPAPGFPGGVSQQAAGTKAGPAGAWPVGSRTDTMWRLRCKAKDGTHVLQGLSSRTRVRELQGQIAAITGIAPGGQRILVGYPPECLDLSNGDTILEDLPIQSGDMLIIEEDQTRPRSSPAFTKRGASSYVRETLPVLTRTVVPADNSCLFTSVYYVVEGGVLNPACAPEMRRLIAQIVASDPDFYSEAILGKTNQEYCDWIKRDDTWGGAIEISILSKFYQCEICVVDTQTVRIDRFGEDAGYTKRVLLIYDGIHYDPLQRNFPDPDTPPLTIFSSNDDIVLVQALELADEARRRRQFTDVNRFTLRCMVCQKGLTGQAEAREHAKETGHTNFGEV
Summary of the method: as §1

Measured: log2 ratio of Biotin-Ahx-Ub-VS probe labelling

UniProt O00507, sequence (O00507 whole entry): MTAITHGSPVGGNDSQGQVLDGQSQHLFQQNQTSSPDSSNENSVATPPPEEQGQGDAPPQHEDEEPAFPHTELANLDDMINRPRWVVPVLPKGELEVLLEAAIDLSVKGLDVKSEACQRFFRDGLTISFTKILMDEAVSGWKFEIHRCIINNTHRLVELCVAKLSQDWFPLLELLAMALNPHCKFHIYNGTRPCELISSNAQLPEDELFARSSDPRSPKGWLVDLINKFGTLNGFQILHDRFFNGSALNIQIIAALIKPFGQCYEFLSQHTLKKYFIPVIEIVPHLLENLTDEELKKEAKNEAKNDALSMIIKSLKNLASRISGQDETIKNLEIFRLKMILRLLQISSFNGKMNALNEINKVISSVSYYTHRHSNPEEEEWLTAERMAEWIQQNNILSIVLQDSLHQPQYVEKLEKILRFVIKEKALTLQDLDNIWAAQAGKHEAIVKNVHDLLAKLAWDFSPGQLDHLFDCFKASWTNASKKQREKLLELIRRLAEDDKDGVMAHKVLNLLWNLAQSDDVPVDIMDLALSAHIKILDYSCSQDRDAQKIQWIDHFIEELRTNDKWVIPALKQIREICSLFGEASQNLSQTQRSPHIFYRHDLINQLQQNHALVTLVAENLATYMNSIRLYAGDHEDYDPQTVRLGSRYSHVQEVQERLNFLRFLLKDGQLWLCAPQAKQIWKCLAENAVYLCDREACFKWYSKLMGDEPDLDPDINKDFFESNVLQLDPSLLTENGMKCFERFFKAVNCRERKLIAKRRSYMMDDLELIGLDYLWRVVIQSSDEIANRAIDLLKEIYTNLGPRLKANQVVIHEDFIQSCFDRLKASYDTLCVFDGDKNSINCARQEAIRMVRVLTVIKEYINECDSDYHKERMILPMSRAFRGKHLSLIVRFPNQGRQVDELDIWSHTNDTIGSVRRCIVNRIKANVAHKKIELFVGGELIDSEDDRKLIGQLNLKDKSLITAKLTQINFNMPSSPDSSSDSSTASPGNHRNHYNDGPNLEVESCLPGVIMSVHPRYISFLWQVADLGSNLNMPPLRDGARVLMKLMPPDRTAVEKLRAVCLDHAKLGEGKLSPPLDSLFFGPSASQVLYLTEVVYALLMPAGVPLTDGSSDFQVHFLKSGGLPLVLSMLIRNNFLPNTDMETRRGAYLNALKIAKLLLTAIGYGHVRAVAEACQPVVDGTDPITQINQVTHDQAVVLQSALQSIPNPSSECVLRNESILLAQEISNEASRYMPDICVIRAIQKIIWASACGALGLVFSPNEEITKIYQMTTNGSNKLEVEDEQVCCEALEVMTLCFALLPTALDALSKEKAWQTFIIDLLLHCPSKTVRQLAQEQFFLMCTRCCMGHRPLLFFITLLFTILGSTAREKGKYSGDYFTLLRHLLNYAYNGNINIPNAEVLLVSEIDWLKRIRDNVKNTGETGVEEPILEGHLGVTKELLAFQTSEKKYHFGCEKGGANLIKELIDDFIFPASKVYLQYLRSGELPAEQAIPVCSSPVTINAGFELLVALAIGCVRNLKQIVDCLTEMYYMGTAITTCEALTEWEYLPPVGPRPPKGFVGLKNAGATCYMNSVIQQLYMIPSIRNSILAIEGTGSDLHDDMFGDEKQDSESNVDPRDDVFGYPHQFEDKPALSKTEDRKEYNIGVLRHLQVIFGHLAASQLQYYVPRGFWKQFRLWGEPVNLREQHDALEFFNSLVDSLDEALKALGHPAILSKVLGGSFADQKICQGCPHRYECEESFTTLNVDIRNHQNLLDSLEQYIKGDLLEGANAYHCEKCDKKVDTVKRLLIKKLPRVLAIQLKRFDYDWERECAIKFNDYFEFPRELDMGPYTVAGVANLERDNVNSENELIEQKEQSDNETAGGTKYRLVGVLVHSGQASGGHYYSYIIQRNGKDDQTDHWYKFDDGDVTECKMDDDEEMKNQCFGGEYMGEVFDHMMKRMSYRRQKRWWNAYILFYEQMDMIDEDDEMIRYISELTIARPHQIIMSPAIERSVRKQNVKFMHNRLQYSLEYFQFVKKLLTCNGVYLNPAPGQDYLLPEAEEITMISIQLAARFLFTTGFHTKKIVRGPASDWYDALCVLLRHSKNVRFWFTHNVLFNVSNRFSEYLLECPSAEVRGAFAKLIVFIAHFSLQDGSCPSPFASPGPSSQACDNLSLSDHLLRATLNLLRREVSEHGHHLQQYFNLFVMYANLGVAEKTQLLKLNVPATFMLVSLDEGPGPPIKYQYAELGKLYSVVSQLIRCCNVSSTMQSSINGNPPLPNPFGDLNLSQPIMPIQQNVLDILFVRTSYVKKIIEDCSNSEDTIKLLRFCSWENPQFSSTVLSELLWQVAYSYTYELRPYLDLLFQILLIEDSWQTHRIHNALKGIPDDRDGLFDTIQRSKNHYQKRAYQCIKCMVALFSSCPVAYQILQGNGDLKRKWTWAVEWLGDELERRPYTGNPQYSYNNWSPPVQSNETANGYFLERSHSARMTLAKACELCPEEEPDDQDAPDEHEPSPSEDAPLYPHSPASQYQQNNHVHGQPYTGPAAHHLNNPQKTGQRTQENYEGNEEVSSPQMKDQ
UniProt P51784, sequence (P51784 whole entry): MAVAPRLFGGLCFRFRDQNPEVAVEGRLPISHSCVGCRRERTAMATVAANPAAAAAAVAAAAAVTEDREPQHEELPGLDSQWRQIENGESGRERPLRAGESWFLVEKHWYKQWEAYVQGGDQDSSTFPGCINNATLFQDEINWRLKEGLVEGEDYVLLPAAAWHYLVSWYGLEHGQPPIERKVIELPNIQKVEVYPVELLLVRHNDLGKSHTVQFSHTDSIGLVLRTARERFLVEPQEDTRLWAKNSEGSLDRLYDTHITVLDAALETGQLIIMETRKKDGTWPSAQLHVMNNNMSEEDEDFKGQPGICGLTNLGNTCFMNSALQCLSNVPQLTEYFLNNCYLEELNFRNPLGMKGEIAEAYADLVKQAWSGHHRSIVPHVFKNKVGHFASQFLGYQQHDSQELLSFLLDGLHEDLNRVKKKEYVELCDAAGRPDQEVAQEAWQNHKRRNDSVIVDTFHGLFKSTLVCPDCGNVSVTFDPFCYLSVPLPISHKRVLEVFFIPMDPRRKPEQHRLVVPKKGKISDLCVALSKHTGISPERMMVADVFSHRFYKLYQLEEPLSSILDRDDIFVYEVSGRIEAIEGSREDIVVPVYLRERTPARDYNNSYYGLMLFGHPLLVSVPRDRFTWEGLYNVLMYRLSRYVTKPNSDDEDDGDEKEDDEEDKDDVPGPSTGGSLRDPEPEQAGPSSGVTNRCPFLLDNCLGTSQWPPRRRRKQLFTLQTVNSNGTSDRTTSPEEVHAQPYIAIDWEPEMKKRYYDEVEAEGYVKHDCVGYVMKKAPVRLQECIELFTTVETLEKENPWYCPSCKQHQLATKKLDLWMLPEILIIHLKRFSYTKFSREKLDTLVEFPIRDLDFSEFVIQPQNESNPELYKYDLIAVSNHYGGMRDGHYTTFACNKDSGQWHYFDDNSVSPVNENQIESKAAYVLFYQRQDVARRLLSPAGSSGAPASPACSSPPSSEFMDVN
UniProt O00487, sequence (O00487 whole entry): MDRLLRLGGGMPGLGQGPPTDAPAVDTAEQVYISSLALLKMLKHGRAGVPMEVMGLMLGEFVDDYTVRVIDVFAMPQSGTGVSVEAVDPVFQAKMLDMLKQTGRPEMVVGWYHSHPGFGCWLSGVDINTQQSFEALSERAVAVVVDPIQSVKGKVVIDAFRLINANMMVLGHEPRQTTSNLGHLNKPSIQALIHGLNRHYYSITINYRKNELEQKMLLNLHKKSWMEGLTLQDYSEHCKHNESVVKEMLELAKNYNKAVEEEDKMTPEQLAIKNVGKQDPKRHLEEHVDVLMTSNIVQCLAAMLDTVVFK

O=C(CCl)N(C1CCCC1)C1CCS(=O)(=O)C1 (centres undefined)
inactive: USP9X -0.0338 | UniProt O00487 -0.119 | UniProt O00507 0.335 | UniProt P51784 -0.112 | UniProt Q5T2D3 -0.128 | UniProt Q8TE49 -0.372 | UniProt Q9P2H5 -0.386 | UniProt Q9UGI0 -0.121 | YOD1 0.15
